The record followed here is PubChem BioAssay.

The source made the active and inactive calls.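 Rule for the calls: active = Her2 level under about 52% in both replicate screens, with viability over 70% of control (limit read from the data); inconclusive = Her2 under the limit in one screen only, or viability under 70%; inactive = Her2 level above the set limit.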

System in one test: not listed separately
In words: reducers of endogenous Her2 protein level, primary screen, SKBR3 breast tumor cells, AlphaScreen, ATP viability (AID 461).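 For Her2 level: lower value means less Her2 protein in the cells.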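 For viability: percent of carrier control wells set as 100% viability.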 Conditions: 18-24 h, measured here: SKBR3 viability, ATP luminescence, at 10 µM.
As usually defined, the viability is a read-out of living cells in per cent, often relative to untreated cells. `COCCOC(=O)C1=C(C)Nc2ncnn2C1c1ccc(F)cc1` (stereo not given): the viability was determined as 90%.
The same measure, in the same setting: the result for `CCC(=O)N[C@@H]1CC(C(C)(C)NC(=O)CC)CC=C1C` (stereo not given in full) reads 105%; that for `O=C(CCCCCN1C(=O)CCC1=O)NCc1ccccc1`, 103%; that for `O=C(Cn1ccc2ccccc2c1=O)NCCC(=O)NC1CCN(Cc2ccccc2)CC1`, 58%.
Same read-out and setting: then `Cc1ccc(C)c(N2CCN(C(=O)CCCn3c(=S)[nH]c4cc5c(cc4c3=O)OCO5)CC2)c1`, with 73.5%.
Take `COC(=O)C1C(=O)c2c([nH]c(C(=O)OCCOC(C)C)c2C)CC1C` (stereo not given): the viability stood at 100%.
Turning to `CCOC(=O)c1c(C)[nH]c(C)c1C(=O)COc1ccc(NC(=O)c2ccco2)cc1`, the viability came to 88.5%.
Still for that read-out and setting: the result for `CN1CCCN(C(=O)c2cc(=O)[nH]c3ccccc23)c2nc3ccccc3nc21` reads 114%.
Same read-out and setting: then `O=C(Nc1cccnc1)c1ccc2c(c1)C(=O)N(Cc1cccnc1)C2=O`, with 96.5%; and `CCCCn1c(SCC(=O)Nc2cc(C)on2)nnc1-c1cccnc1`, with 96.5%; and `Nc1nc(-c2ccccc2Br)cs1`, with 91.5%.
For `CCOc1ccc(NC(=O)CN(C)S(=O)(=O)c2cccs2)cc1`, the viability is 104%.
As for `Cc1sc(NC(=O)CSc2nc(N)n(CC(=O)c3ccccc3)n2)c(C#N)c1C`, the viability was found to be 103%.
The same measure, in the same setting: then `CCOC(=O)C1=C(C)Nc2ncnn2C1c1cc(OC)ccc1OC` (stereo not given), with 92.5%; and `O=S(=O)(NCc1ccccc1)c1ccc2c(c1)OCCO2`, with 124%; and `CC1(C)Cc2c(sc3c2C2=NCCN2C=N3)CO1`, with 111%.
On the same count and under the same terms, then `Cc1ccccc1CN1CCN(CC(=O)NCc2ccccc2)C1=O`, with 113%; and `Cc1nc2ccccc2cc1C(=O)NCc1ccco1`, with 130%; and `O=C(NCc1cccnc1)C1c2ccccc2C(=O)N1Cc1ccco1` (stereo not given), with 94.5%.
On the same count and under the same terms, then `CC(C(=O)N1CCc2ccccc21)N1CCc2ccccc2C1` (stereo not given), with 82%.
On to `Cc1ccc2cc(C#N)c(NCCCNC(=O)C3CCCO3)nc2c1` (stereo not given), for which the viability was 106%.
Still for that read-out and setting: then `Nn1c(SCC(=O)Nc2ccc3c(c2)OCO3)nnc1C1CC1`, with 102%.
The same measure, in the same setting: the result for `COc1ccc(C2C(C(=O)c3sc(C)nc3C)=C(O)C(=O)N2CCN2CCOCC2)cc1` (stereo not given) reads 99%; that for `O=C(O)c1cccc(CN2C(=O)SC(Nc3ccccc3)C2=O)c1` (stereo not given), 110%; that for `Nc1c(S(=O)(=O)c2cccs2)c2nc3ccccc3nc2n1CC1CCCO1` (stereo not given), 79.5%.
The same measure, in the same setting: the result for `O=C(Nc1ccc(OC(=O)c2ccco2)cc1)c1ccco1` reads 96.5%; that for `COC(=O)Cn1cnc2c(nnn2-c2ccc(C)cc2)c1=O`, 86%.
Take `O=C(Nc1nc2c(s1)CCc1ccccc1-2)c1cccs1`: the viability was 102%.
Same read-out and setting: then `Cc1cccc(OCCCc2c(C)n[nH]c2C)c1`, with 102%; and `O=C(CN1CCC(NC(=O)c2ccc(F)cc2)CC1)NCc1ccccc1F`, with 96.5%; and `CCCCc1ccc(NC(=O)c2c(C)noc2C)cc1`, with 105%.
On the same count and under the same terms, the result for `CC1=Nn2c(nnc2-c2ccccn2)SC1` reads 94%.
The same measure, in the same setting: the result for `O=c1oc2ccccc2n1CCn1c2ccccc2c2nc3ccccc3nc21` reads 85%; that for `COc1ccc(N2CCN(C(c3cccs3)c3nnnn3C3CCCC3)CC2)cc1` (stereo not given), 90.5%; that for `CCc1ccc2c(CN(CC)Cc3nc4ccccc4c(=O)[nH]3)cc(=O)oc2c1`, 86%.
Regarding `COc1ccc(OC)c(N(CC(=O)N2CCN(c3cc(Cl)ccc3C)CC2)S(C)(=O)=O)c1`, the viability is 100%.
For the molecule `COC(=O)c1ccc(COc2ncnc3c(Cl)cc(Cl)cc23)o1`, the viability stood at 102%.
Still for that read-out and setting: then `O=C1CC(c2cccc(Cl)c2)Cc2nc(N3CCN(c4ccccc4)CC3)ncc21` (stereo not given), with 88%; and `COc1ccccc1Oc1coc2c(CN3CCN(C)CC3)c(O)ccc2c1=O`, with 102%; and `CCOC(=O)Nc1ccc2c(CN3C(=O)NC4(CCCC4)C3=O)cc(=O)oc2c1`, with 89.5%.

For another test, the target named is Receptor tyrosine-protein kinase erbB-2 (Homo sapiens) (UniProt P04626). Described as above. Conditions: 18-24 h, at 10 µM, stronger effect = lower value.
Sequence of Receptor tyrosine-protein kinase erbB-2 (Homo sapiens) (P04626 whole entry, looked up): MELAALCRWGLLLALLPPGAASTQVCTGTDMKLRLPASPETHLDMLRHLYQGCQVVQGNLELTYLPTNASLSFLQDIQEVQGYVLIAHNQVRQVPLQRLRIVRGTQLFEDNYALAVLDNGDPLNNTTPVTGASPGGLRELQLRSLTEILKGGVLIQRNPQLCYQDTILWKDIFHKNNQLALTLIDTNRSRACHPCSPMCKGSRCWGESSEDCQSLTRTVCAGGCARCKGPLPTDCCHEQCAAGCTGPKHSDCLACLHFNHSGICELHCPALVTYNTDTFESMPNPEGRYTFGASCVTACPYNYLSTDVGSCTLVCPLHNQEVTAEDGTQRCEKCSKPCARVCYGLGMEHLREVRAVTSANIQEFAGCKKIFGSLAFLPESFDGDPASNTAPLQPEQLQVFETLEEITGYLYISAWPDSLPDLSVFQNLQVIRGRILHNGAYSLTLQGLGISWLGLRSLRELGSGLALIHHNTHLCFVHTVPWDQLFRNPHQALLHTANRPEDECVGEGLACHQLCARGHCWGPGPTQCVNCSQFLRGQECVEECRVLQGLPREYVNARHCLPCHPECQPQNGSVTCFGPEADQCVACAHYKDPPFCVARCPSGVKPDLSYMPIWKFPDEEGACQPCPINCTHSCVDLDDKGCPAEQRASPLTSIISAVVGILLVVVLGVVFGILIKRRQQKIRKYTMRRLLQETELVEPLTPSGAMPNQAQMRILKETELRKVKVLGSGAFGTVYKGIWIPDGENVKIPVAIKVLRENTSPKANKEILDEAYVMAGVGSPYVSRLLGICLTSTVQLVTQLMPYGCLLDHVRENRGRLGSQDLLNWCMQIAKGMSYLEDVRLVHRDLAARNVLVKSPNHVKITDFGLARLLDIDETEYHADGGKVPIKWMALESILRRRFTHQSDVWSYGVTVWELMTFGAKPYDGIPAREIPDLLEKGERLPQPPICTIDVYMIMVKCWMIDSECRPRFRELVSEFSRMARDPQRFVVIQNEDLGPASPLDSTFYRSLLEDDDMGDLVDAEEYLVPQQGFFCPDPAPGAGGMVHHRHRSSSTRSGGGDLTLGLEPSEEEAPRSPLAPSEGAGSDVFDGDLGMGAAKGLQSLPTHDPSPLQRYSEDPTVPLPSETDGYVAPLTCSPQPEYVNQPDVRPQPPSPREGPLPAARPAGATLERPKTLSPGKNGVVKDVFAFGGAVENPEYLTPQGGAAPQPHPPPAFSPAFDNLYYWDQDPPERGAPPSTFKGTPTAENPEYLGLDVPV
Turning to `COCCOC(=O)C1=C(C)Nc2ncnn2C1c1ccc(F)cc1` (stereo not given), the Her2 level is 87.5% (inactive).
On the same count and under the same terms, the result for `CCC(=O)N[C@@H]1CC(C(C)(C)NC(=O)CC)CC=C1C` (stereo not given in full) reads 83.5% (inactive); that for `O=C(CCCCCN1C(=O)CCC1=O)NCc1ccccc1`, 73% (inactive); that for `O=C(Cn1ccc2ccccc2c1=O)NCCC(=O)NC1CCN(Cc2ccccc2)CC1`, 106% (inactive).
Still for that read-out and setting: then `Cc1ccc(C)c(N2CCN(C(=O)CCCn3c(=S)[nH]c4cc5c(cc4c3=O)OCO5)CC2)c1`, with 88.5% (inactive); and `COC(=O)C1C(=O)c2c([nH]c(C(=O)OCCOC(C)C)c2C)CC1C` (stereo not given), with 111% (inactive).
In the case of `CCOC(=O)c1c(C)[nH]c(C)c1C(=O)COc1ccc(NC(=O)c2ccco2)cc1`, the Her2 level was 102% (inactive).
The same measure, in the same setting: the result for `CN1CCCN(C(=O)c2cc(=O)[nH]c3ccccc23)c2nc3ccccc3nc21` reads 90% (inactive); that for `O=C(Nc1cccnc1)c1ccc2c(c1)C(=O)N(Cc1cccnc1)C2=O`, 99.5% (inactive); that for `CCCCn1c(SCC(=O)Nc2cc(C)on2)nnc1-c1cccnc1`, 111% (inactive).
Same read-out and setting: the result for `Nc1nc(-c2ccccc2Br)cs1` reads 96.5% (inactive); that for `CCOc1ccc(NC(=O)CN(C)S(=O)(=O)c2cccs2)cc1`, 100% (inactive); that for `Cc1sc(NC(=O)CSc2nc(N)n(CC(=O)c3ccccc3)n2)c(C#N)c1C`, 106% (inactive).
Still for that read-out and setting: then `CCOC(=O)C1=C(C)Nc2ncnn2C1c1cc(OC)ccc1OC` (stereo not given), with 84.5% (inactive).
As to `O=S(=O)(NCc1ccccc1)c1ccc2c(c1)OCCO2`, the Her2 level was 110% (inactive).
Same read-out and setting: then `CC1(C)Cc2c(sc3c2C2=NCCN2C=N3)CO1`, with 104% (inactive).
Still for that read-out and setting: the result for `Cc1ccccc1CN1CCN(CC(=O)NCc2ccccc2)C1=O` reads 117% (inactive); that for `Cc1nc2ccccc2cc1C(=O)NCc1ccco1`, 90% (inactive); that for `O=C(NCc1cccnc1)C1c2ccccc2C(=O)N1Cc1ccco1` (stereo not given), 91% (inactive).
On the same count and under the same terms, then `CC(C(=O)N1CCc2ccccc21)N1CCc2ccccc2C1` (stereo not given), with 79% (inactive); and `Cc1ccc2cc(C#N)c(NCCCNC(=O)C3CCCO3)nc2c1` (stereo not given), with 73% (inactive).
Turning to `Nn1c(SCC(=O)Nc2ccc3c(c2)OCO3)nnc1C1CC1`, the Her2 level is 78.5% (inactive).
Still for that read-out and setting: the result for `COc1ccc(C2C(C(=O)c3sc(C)nc3C)=C(O)C(=O)N2CCN2CCOCC2)cc1` (stereo not given) reads 92.5% (inactive); that for `O=C(O)c1cccc(CN2C(=O)SC(Nc3ccccc3)C2=O)c1` (stereo not given), 89% (inactive); that for `Nc1c(S(=O)(=O)c2cccs2)c2nc3ccccc3nc2n1CC1CCCO1` (stereo not given), 89.5% (inactive).
On the same count and under the same terms, the result for `O=C(Nc1ccc(OC(=O)c2ccco2)cc1)c1ccco1` reads 99.5% (inactive); that for `COC(=O)Cn1cnc2c(nnn2-c2ccc(C)cc2)c1=O`, 108% (inactive).
Same read-out and setting: then `O=C(Nc1nc2c(s1)CCc1ccccc1-2)c1cccs1`, with 74% (inactive); and `Cc1cccc(OCCCc2c(C)n[nH]c2C)c1`, with 118% (inactive).
Regarding `O=C(CN1CCC(NC(=O)c2ccc(F)cc2)CC1)NCc1ccccc1F`, the Her2 level is 98.5% (inactive).
Turning to `CCCCc1ccc(NC(=O)c2c(C)noc2C)cc1`, the Her2 level is 94.5% (inactive).
`CC1=Nn2c(nnc2-c2ccccn2)SC1`: the Her2 level is 104% (inactive).
Still for that read-out and setting: the result for `O=c1oc2ccccc2n1CCn1c2ccccc2c2nc3ccccc3nc21` reads 96% (inactive).
On the same count and under the same terms, then `COc1ccc(N2CCN(C(c3cccs3)c3nnnn3C3CCCC3)CC2)cc1` (stereo not given), with 95% (inactive).
On the same count and under the same terms, then `CCc1ccc2c(CN(CC)Cc3nc4ccccc4c(=O)[nH]3)cc(=O)oc2c1`, with 73.5% (inactive); and `COc1ccc(OC)c(N(CC(=O)N2CCN(c3cc(Cl)ccc3C)CC2)S(C)(=O)=O)c1`, with 94% (inactive); and `COC(=O)c1ccc(COc2ncnc3c(Cl)cc(Cl)cc23)o1`, with 100% (inactive).
Take `O=C1CC(c2cccc(Cl)c2)Cc2nc(N3CCN(c4ccccc4)CC3)ncc21` (stereo not given): the Her2 level is 118% (inactive).
Same read-out and setting: then `COc1ccccc1Oc1coc2c(CN3CCN(C)CC3)c(O)ccc2c1=O`, with 111% (inactive); and `CCOC(=O)Nc1ccc2c(CN3C(=O)NC4(CCCC4)C3=O)cc(=O)oc2c1`, with 92.5% (inactive).
